The supplement of paper PMC10849652
Targets with a hit are over-represented here; the source holds about 7,900 in all. About 0.6% of all pairs of compound and target were hits.

Compound: CCCc1cc(C)[nH]c(=O)c1CNC(=O)c1cc(-c2ccnc(N3CCN(C)CC3)c2)cc2c1cnn2C(C)C
Assay: log2 fold change, soluble protein after heating vs DMSO (PISA); higher = thermal stabilisation; K562 cells, 10 uM, 30 min; active = over 0.2 and 3.5 SD of the protein, either way, in both replicates (recomputed)
In short: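 Soluble protein was quantified by TMTpro 16plex LC-MS/MS after channel sums were equalised. It was obtained as the supernatant after 21,000xg for 90 min from pooled aliquots of K562 cells (2×10^6 cells/mL, 10 μM compound, 30 min) heated for 3 min across 48°C-58°C and extracted in PBS with 0.5% NP-40 at 4°C. Thermal stability values are relative to control samples and come from duplicates. They are given as log2 fold changes.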

UniProt Q14157, sequence (Q14157 whole entry, looked up): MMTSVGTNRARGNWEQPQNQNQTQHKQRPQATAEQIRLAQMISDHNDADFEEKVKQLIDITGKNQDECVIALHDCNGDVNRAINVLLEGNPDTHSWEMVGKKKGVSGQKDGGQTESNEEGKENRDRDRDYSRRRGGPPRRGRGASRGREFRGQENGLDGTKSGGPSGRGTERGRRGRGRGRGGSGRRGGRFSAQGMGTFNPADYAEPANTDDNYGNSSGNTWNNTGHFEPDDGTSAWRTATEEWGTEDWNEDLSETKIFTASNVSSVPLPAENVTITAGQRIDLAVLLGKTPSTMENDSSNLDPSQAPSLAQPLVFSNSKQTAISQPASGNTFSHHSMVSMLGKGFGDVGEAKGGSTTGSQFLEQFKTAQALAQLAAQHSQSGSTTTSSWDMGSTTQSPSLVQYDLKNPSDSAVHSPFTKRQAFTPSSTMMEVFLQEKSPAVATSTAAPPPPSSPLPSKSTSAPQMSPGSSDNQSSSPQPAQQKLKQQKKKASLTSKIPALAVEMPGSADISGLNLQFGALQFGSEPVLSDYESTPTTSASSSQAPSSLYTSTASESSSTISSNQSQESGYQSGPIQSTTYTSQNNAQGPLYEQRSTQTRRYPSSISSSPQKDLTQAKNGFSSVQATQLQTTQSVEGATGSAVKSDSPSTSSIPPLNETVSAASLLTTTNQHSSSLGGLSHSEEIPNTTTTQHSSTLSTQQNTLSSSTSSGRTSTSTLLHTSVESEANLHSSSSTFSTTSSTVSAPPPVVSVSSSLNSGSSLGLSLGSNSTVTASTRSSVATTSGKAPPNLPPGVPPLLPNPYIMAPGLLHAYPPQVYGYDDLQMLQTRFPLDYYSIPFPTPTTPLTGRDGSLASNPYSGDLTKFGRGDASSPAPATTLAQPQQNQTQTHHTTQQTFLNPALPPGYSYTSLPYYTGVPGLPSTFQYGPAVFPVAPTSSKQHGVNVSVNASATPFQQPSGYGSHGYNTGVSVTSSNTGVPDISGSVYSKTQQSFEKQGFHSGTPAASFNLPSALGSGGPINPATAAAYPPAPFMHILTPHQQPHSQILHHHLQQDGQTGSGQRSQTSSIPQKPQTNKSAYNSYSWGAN
UniProt Q9H3M7, sequence (Q9H3M7 whole entry, looked up): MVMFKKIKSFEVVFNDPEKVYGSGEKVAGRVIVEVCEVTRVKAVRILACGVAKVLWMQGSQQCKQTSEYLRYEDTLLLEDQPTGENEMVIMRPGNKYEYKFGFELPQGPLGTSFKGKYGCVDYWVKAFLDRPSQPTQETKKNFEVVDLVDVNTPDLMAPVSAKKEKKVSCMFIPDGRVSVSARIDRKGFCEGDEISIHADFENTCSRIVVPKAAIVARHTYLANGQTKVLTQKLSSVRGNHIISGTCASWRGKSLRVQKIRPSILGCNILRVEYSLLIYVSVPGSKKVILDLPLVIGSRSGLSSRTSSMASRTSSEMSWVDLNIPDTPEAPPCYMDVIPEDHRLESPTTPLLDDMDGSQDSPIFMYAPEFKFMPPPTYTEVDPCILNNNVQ
UniProt Q7Z392, sequence (Q7Z392 whole entry, looked up): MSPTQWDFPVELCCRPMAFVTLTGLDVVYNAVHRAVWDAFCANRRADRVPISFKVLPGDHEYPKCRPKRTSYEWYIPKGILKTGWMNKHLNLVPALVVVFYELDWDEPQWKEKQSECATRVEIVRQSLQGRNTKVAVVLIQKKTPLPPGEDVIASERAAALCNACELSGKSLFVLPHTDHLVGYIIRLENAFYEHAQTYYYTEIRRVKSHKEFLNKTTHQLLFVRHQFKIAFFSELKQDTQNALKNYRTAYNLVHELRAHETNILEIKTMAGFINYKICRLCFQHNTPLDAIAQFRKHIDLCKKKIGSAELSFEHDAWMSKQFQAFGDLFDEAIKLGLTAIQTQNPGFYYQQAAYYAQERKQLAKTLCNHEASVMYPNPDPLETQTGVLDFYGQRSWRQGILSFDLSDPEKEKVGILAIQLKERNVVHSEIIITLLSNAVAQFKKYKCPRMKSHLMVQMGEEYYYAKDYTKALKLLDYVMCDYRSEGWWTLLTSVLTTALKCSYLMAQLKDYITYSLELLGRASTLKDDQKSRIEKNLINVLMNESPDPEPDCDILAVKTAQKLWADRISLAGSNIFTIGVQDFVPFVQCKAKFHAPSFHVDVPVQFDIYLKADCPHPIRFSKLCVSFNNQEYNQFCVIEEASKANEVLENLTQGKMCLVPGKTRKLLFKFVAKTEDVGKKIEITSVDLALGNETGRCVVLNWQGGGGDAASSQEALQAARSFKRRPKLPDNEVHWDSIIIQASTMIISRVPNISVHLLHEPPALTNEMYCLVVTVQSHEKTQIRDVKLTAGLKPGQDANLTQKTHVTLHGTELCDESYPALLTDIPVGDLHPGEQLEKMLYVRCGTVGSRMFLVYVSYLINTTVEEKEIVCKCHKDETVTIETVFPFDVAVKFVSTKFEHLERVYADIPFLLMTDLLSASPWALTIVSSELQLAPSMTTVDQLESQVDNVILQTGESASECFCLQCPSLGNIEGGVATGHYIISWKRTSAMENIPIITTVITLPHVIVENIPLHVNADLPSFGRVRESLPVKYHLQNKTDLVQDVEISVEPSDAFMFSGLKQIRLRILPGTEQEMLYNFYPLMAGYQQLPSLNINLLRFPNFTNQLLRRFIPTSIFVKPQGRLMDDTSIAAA
UniProt Q86Y07, sequence (Q86Y07 whole entry, looked up): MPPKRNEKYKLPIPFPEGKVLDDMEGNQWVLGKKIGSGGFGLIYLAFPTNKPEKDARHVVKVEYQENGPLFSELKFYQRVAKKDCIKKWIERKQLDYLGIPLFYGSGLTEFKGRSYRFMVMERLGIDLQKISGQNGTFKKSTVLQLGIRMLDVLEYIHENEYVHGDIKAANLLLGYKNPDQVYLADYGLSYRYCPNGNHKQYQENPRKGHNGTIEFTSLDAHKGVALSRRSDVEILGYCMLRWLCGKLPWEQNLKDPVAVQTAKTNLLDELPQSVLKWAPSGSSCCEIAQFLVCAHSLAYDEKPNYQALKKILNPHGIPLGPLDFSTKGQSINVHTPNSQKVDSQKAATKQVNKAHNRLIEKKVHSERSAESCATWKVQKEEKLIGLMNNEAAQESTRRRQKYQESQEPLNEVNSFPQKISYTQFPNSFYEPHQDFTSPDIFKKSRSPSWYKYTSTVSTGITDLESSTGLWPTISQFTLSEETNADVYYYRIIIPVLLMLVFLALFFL
UniProt P57081, sequence (P57081 whole entry, looked up): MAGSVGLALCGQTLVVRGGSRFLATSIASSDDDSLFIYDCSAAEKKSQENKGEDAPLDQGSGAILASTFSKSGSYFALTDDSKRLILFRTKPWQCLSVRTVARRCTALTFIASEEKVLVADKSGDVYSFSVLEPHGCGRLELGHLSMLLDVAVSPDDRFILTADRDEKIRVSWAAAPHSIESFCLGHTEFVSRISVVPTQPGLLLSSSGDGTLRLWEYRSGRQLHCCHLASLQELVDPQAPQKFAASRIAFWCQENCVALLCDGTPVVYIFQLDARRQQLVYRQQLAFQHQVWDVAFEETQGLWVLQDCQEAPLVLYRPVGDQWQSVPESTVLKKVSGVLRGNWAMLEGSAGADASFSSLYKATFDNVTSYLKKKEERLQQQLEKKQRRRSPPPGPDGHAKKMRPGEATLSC
UniProt Q9UDW1, sequence (Q9UDW1 whole entry, looked up): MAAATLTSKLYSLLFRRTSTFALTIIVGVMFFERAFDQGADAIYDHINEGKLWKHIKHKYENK
UniProt Q9BTX3, sequence (Q9BTX3 whole entry, looked up): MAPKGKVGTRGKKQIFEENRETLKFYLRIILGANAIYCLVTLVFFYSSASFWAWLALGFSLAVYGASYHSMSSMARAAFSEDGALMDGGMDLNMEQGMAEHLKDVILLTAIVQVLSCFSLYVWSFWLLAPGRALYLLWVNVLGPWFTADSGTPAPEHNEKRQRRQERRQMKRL
UniProt Q86UV5, sequence (Q86UV5 whole entry, looked up): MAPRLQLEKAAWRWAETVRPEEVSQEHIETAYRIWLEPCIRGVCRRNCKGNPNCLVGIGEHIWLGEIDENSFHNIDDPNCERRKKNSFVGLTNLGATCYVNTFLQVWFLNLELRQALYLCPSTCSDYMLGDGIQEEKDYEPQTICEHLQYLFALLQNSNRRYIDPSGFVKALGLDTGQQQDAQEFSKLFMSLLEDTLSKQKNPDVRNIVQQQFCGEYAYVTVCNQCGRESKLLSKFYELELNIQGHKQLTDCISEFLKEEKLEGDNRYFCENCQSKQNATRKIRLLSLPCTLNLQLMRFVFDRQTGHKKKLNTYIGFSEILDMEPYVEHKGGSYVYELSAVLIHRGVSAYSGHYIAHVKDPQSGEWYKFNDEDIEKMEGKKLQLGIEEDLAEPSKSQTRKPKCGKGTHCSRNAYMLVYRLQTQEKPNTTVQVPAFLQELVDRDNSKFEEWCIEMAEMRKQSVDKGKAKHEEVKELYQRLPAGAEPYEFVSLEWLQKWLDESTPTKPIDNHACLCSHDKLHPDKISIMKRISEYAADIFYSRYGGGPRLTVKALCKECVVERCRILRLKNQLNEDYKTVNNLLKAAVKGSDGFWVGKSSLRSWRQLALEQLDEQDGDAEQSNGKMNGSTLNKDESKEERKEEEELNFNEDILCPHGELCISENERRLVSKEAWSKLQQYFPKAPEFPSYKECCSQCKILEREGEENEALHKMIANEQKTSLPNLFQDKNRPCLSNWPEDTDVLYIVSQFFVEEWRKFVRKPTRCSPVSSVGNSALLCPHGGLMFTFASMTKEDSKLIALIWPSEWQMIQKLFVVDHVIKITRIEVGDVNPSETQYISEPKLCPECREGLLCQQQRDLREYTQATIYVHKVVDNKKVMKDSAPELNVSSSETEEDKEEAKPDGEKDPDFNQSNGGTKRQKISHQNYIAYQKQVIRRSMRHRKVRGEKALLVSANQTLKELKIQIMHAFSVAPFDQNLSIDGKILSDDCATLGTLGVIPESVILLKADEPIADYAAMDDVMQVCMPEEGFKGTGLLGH
UniProt Q99757, sequence (Q99757 whole entry, looked up): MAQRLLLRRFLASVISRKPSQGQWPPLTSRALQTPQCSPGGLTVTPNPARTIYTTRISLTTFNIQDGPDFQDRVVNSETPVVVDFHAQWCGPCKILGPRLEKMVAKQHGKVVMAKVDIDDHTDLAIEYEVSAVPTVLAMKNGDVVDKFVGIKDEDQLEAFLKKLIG

log2 fold change, inactive:
WDR4 (UniProt P57081) -0.013
VPS35L (UniProt Q7Z3J2) 0.086
UBA6 0.036
UQCR10 (UniProt Q9UDW1) 0.007
TRAPPC11 (UniProt Q7Z392) -0.012
TXN2 (UniProt Q99757) 0.095
UBAP2L isoform 1 (UniProt Q14157) -0.045
TMEM208 (UniProt Q9BTX3) -0.219
UBAP2L isoform 5 (UniProt Q14157) -0.03
TXNIP (UniProt Q9H3M7) 0.001
VRK2 (UniProt Q86Y07) 0.025
WDR61 (UniProt Q9GZS3) -0.02
USP48 isoform 8 (UniProt Q86UV5) 0.103
